Laboratory results: the supplement of paper PMC10849652
Targets with a hit are over-represented here; the source holds about 7,900 in all. About 0.6% of all pairs of compound and target were hits. Values without a mark were called inactive.

Columns and labels:
Test in all cases: log2 fold change, soluble protein after heating vs DMSO (PISA); higher = thermal stabilisation; K562 cells, 10 uM, 30 min; active = over 0.2 and 3.5 SD of the protein, either way, in both replicates (recomputed)
[1] = compound: CC1=C(C=C(C=C1)NC(=O)C2=CC(=CC=C2)N(C)C)NC(=O)C3=CC=C(C=C3)O
Method in brief: (§1)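 Values are thermal stability changes relative to control samples and are taken from duplicates. They are stated as log2 fold changes. Before quantification by TMTpro 16plex LC-MS/MS with equalised channel sums, K562 cells at 2×10^6 cells/mL were treated with 10 μM compound for 30 min, heated in aliquots for 3 min across 48°C-58°C, pooled, extracted in PBS with 0.5% NP-40 at 4°C, and centrifuged at 21,000xg for 90 min to give the soluble supernatant.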

[2] = compound: CC1=NC(=CC=C1)C2=C(N=C(N2)C(C)(C)C)C3=CC4=NC=CN=C4C=C3
Method in brief: as §1

[3] = compound: CCCS(=O)(=O)Nc1ccc(F)c(C(=O)c2c[nH]c3ncc(-c4ccc(Cl)cc4)cc23)c1F [vemurafenib]
Method in brief: as §1

[4] = compound: CCCc1cc(C)[nH]c(=O)c1CNC(=O)c1cc(-c2ccnc(N3CCN(C)CC3)c2)cc2c1cnn2C(C)C
Method in brief: as §1

[5] = compound: CC[C@H](C)N1C=C(C2=C(C=C(C=C21)C3=CN=C(C=C3)N4CCNCC4)C(=O)NCC5=C(C=C(NC5=O)C)C)C
Method in brief: as §1

[6] = compound: CN(C)CC(=O)Nc1ccc2[nH]c(=O)c3ccccc3c2c1
Method in brief: as §1

[7] = compound: CC1=C(C=C(C=C1)NC(=O)C2=CC(=CC=C2)C(C)(C)C#N)NC3=CC4=C(C=C3)N=CN(C4=O)C
Method in brief: as §1

[8] = compound: CCCCN(Cc1ccc(C(=O)NO)cc1)C(=O)Nc1ccccc1 [Nexturastat A]
Method in brief: as §1

[9] = compound: CC[C@@H]1C(=O)N(C)c2cnc(Nc3ccc(C(=O)NC4CCN(C)CC4)cc3OC)nc2N1C1CCCC1
Method in brief: as §1

[10] = compound: CC[C@H](C)[C@@H](C(=O)N[C@@H]([C@@H](C)O)C(=O)N[C@@H](CC(C)C)C(=O)[C@]1(CO1)C)NC(=O)[C@H]([C@@H](C)CC)N(C)C(=O)C [epoxomicin]
Method in brief: as §1

[11] = compound: CCn1cc(-c2ccnc3[nH]c(-c4cccc(CN(C)C)c4)cc23)c(-c2ccc(NC(=O)N(C)C)cc2)n1
Method in brief: as §1

[12] = compound: CN1C2=C(C3=C1C(=O)N(N=C3)CC4=CC(=CC=C4)N)SC(=C2)S(=O)C
Method in brief: as §1

[13] = compound: CN1CCC(CNc2ccc3ncc(-c4cccc(OC(F)(F)F)c4)n3n2)CC1
Method in brief: as §1

[14] = compound: CC1=CC=C(C=C1)SC2=C3C=C(SC3=CN=C2)C(=O)N
Method in brief: as §1

[15] = compound: CCCS(=O)(=O)Nc1ccc(F)c(C(=O)c2c[nH]c3ncc(Cl)cc23)c1F
Method in brief: as §1

[16] = compound: CCN(CC)Cc1ccc2cc(COC(=O)Nc3ccc(C(=O)NO)cc3)ccc2c1 [givinostat]
Method in brief: as §1

[17] = compound: CCN(CCCOc1ccc2c(Nc3cc(CC(=O)Nc4cccc(F)c4)[nH]n3)ncnc2c1)CCOP(=O)(O)O [barasertib]
Method in brief: as §1

[18] = compound: CC[C@@H]1C(=O)N(C)c2cnc(Nc3ccc(C(=O)N[C@H]4CC[C@H](N5CCN(CC6CC6)CC5)CC4)cc3OC)nc2N1C(C)C [volasertib]
Method in brief: as §1

[19] = compound: CCn1c(C(=O)N(C2CC2)C2CC2)cc2c3c(ncn3C)c(Nc3cc(C)n(C)n3)nc21
Method in brief: as §1

[20] = compound: CN(CCOC1=CC=C(C=C1)C[C@H]2C(=O)NC(=O)S2)C3=CC=CC=N3 (racemic) [rosiglitazone]
Method in brief: as §1

Sequence of UniProt Q9H2X9 (Q9H2X9 whole entry, looked up): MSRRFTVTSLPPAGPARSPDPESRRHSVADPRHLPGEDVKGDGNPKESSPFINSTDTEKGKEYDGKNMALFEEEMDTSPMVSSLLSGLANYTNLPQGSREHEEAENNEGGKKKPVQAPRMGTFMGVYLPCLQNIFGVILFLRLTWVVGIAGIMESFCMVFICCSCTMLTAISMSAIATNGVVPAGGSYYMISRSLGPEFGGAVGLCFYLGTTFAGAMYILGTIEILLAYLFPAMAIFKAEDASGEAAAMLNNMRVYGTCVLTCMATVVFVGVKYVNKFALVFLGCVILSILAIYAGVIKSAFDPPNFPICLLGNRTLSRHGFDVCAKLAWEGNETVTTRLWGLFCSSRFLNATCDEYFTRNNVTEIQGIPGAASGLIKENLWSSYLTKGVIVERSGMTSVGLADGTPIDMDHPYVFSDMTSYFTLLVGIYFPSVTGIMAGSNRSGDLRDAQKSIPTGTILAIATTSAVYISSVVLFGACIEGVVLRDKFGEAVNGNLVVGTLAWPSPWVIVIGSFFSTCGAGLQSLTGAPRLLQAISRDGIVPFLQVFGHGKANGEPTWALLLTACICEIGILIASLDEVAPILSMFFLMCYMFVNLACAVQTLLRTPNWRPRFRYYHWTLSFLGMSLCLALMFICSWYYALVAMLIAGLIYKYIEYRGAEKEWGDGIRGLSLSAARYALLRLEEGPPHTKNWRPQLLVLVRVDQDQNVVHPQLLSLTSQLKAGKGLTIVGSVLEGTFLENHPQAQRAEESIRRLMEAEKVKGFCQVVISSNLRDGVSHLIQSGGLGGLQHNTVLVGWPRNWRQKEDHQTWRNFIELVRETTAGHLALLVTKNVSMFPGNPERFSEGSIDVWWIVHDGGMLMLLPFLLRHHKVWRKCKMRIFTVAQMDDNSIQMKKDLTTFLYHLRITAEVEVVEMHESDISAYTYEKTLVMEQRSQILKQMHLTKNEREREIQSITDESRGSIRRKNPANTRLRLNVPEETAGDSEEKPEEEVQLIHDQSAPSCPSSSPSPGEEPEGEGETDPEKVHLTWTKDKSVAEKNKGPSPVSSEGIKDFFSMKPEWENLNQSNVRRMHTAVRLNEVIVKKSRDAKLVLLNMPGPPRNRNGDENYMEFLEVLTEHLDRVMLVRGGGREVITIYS
Sequence of UniProt O75582 (O75582 whole entry, looked up): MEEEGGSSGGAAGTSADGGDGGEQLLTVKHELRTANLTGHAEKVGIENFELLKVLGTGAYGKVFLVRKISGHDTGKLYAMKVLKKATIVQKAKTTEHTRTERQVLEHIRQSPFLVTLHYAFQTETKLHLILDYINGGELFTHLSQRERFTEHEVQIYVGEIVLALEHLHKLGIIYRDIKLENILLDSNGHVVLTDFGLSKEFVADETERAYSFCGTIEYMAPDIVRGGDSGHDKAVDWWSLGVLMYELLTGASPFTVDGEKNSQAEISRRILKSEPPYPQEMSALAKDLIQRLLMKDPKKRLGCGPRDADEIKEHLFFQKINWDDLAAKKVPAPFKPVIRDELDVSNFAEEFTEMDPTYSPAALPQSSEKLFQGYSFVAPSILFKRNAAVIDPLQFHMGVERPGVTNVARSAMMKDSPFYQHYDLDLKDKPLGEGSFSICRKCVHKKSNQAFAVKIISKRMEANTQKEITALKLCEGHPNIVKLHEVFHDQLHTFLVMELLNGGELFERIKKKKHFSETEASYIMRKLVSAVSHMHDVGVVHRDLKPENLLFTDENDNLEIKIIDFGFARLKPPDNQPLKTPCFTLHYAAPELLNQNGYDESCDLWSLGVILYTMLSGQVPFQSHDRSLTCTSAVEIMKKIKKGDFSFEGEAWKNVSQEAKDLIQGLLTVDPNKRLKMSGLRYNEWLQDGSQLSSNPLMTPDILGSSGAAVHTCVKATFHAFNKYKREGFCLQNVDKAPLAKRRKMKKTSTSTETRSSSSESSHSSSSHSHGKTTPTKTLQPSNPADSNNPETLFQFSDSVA
Sequence of UniProt Q86X27 (Q86X27 whole entry, looked up): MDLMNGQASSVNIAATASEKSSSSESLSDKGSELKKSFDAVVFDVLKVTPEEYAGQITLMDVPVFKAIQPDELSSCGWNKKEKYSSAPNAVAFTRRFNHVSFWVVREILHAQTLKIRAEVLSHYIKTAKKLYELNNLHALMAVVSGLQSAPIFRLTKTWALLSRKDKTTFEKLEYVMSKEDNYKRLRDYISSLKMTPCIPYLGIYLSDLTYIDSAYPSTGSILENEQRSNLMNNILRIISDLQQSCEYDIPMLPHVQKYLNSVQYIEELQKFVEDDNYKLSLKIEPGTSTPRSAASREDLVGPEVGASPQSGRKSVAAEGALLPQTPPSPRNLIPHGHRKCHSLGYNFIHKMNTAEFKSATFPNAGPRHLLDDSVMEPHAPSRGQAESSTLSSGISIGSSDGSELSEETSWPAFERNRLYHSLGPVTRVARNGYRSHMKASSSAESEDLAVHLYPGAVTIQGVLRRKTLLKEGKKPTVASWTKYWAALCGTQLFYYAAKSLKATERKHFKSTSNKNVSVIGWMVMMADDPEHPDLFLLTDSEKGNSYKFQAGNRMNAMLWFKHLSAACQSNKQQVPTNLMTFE
Sequence of UniProt O75056 (O75056 whole entry, looked up): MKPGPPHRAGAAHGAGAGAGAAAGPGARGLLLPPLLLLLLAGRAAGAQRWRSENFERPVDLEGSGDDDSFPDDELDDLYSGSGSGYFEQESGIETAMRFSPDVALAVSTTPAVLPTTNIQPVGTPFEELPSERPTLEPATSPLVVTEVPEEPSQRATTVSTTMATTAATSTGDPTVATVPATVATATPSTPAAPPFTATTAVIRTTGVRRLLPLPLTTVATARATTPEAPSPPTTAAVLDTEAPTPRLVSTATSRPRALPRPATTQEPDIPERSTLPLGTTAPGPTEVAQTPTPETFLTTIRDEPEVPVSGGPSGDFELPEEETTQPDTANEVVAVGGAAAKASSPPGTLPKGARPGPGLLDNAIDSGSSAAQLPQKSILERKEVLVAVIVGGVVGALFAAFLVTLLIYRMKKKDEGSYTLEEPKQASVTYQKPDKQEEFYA
Sequence of UniProt O95716 (O95716 whole entry, looked up): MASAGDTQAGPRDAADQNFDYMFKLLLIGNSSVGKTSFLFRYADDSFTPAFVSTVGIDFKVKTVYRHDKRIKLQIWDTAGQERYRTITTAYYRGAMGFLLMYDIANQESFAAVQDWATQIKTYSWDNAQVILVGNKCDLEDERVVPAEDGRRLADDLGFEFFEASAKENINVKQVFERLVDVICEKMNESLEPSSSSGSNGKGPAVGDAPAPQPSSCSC
Sequence of UniProt Q8WZA2 (Q8WZA2 whole entry, looked up): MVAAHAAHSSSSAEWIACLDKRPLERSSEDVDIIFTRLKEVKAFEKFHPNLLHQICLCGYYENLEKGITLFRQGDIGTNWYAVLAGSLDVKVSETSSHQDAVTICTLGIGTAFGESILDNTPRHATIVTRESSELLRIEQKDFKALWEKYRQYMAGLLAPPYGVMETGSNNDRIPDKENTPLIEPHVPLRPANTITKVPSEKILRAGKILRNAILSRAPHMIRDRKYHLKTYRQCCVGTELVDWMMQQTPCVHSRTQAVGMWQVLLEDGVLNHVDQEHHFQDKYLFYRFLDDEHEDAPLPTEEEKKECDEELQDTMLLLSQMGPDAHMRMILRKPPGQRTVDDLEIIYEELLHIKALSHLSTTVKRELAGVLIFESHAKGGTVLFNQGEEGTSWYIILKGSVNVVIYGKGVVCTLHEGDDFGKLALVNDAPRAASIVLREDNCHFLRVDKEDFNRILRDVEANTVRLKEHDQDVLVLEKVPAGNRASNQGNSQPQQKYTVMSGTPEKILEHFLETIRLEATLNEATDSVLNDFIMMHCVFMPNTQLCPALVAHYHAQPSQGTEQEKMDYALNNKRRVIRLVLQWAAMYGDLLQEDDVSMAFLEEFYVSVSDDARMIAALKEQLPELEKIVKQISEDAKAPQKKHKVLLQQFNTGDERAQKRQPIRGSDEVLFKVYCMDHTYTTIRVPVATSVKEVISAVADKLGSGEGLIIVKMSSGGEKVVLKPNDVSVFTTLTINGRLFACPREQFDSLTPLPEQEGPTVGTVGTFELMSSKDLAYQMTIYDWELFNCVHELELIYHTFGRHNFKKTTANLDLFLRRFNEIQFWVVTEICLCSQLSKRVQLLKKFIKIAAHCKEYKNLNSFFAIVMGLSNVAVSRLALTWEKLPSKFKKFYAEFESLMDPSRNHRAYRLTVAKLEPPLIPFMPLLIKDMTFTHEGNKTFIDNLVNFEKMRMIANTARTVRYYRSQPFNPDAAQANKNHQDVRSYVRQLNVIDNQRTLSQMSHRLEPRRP

| Target | log2 fold change [1] | log2 fold change [2] | log2 fold change [3] | log2 fold change [4] | log2 fold change [5] | log2 fold change [6] | log2 fold change [7] | log2 fold change [8] | log2 fold change [9] | log2 fold change [10] | log2 fold change [11] | log2 fold change [12] | log2 fold change [13] | log2 fold change [14] | log2 fold change [15] | log2 fold change [16] | log2 fold change [17] | log2 fold change [18] | log2 fold change [19] | log2 fold change [20] |
| --- | --- | --- | --- | --- | --- | --- | --- | --- | --- | --- | --- | --- | --- | --- | --- | --- | --- | --- | --- | --- |
| RMDN2 isoform 2 (UniProt Q96LZ7) | -0.022 | -0.127 | 0.217 | -0.196 | 0.068 | -0.167 |  |  |  |  |  |  |  |  |  |  |  |  |  |  |
| SDC3 (UniProt O75056) |  |  | 0.073 |  | 0.067 | 0.006 | 0.091 | 0.016 | 0.223 | 0.005 | -0.401 | -0.017 | 0.632 |  |  |  |  |  |  |  |
| RABGAP1L isoform 5 (UniProt Q5R372) |  | -0.055 |  | -0.197 | 0.074 |  | -0.106 | -0.009 |  | -0.085 |  | 0.059 |  | -0.047 | -0.016 | -0.013 | 0 | 0.01 | 0.017 | 0.046 |
| ROMO1 (UniProt P60602) | -0.011 |  |  | -0.082 | -0.06 |  | 0.087 | -0.066 | 0.033 | -0.178 | -0.023 | 0.125 | 0.049 | 0.005 | -0.017 | -0.027 | -0.036 | 0.01 | 0.024 | -0.023 |
| RICTOR isoform 3 (UniProt Q6R327) |  |  |  |  | -0.033 |  | -0.09 | 0.25 | -0.271 | 0.064 | -0.083 | 0.265 | -0.169 | 0.074 | 0.018 | -0.057 |  | -0.758 (active) | -0.585 |  |
| SF3B5 (UniProt Q9BWJ5) |  | 0.111 | -0.055 | -0.009 | -0.057 | 0.006 | 0.003 | 0.042 | 0.089 | 0.426 (active) | 0.035 | 0.082 | 0.035 | 0.072 | -0.027 | 0.129 | -0.12 | -0.14 | 0.042 | -0.044 |
| S100A10 (UniProt P60903) |  |  |  |  | 0.145 |  | 0.128 |  | 0.284 |  | -0.056 |  | -0.026 | 0.181 | -0.086 |  | 0.113 | -0.048 |  | -0.094 |
| RALGPS2 (UniProt Q86X27) |  | -0.234 | 0.023 | -0.128 |  | -0.059 |  | 1.06 (active) | 0.139 | -0.247 | -0.203 | 0.137 | 0.082 |  |  | -0.147 | -0.116 |  | 0.145 | -0.082 |
| RPS3 (UniProt E9PJN9) | 0.125 |  |  |  |  |  |  |  | 0.098 |  | -0.125 | 0.088 | 0.089 |  |  |  |  |  |  |  |
| RPS19 (UniProt M0R2L9) |  |  |  | 0.113 | -0.256 |  |  |  |  |  |  |  |  | -0.169 | -0.98 |  |  | 0.492 |  |  |
| RNF220 isoform 3 (UniProt Q5VTB9) |  |  |  |  |  |  |  |  |  |  |  |  |  | 0.385 | 0.201 | -0.059 |  | -0.31 | -0.001 |  |
| SDCBP isoform 2 (UniProt O00560) | -0.058 |  |  | -0.048 | -0.021 |  | 0.06 | 0.149 | -0.015 | 0.056 | -0.234 | -0.196 | -0.208 | 0.004 | 0.076 | -0.008 | 0.046 | -0.221 | -0.068 | 0.105 |
| RNF2 (UniProt Q99496) |  | 0.022 | -0.066 | 0.07 | -0.307 (active) | 0.007 | 0.155 | 0.024 | -0.045 | 0.168 | 0.012 | 0.063 | -0.03 | 0.051 | 0.061 | -0.04 | -0.002 | -0.169 | 0.1 | 0.036 |
| SLC12A5 (UniProt Q9H2X9) |  | 0.198 | -0.105 | -0.018 |  | -0.013 | 0.074 | 0.001 | -0.007 | -0.162 |  | 0.316 |  | 0.108 | 0.081 | 0.016 | -0.004 | -0.033 | 0.002 | -0.022 |
| RAPGEF4 (UniProt Q8WZA2) |  | -0.235 | -0.267 | -0.203 |  | -0.011 | -0.046 | 0.245 | -0.13 | -0.038 |  | -0.036 |  |  |  | 0.248 | 0.041 |  | -0.136 | 0.065 |
| RBM6 (UniProt P78332) |  | 0.092 |  | -0.079 | 0.094 |  | -0.009 |  |  |  | 0.148 | 0.109 | 0.175 | -0.056 | 0.031 |  |  | -0.148 |  |  |
| SAFB2 (UniProt K7EQU4) |  | 0.057 |  |  | -0.095 |  |  | 0.111 |  | -0.11 |  |  |  |  |  |  | 0.295 |  |  | -0.269 |
| RNF185 (UniProt Q96GF1) | -0.055 |  | 0.009 | -0.081 | -0.06 | 0.028 |  |  | -0.041 |  | -0.003 |  | 0.09 | -0.074 | 0.1 | -0.013 | 0.055 | -0.101 | 0.02 | -0.075 |
| RAB3D (UniProt O95716) | 0.074 |  | -0.113 | 0.032 | 0.097 | -0.098 |  |  | 0.039 |  | 0.041 | 0.103 | 0.129 | 0.036 | 0.094 | -0.08 | 0.034 | 0.025 | 0.067 | -0.013 |
| RPS6KA5 (UniProt O75582) | -0.039 | -0.017 |  | 0.237 |  |  |  | 0.013 | 0.024 | 0.048 |  |  |  | 0.029 | 0.121 | 0.025 |  | -0.529 | -0.127 |  |
| SLC1A3 (UniProt P43003) | -0.047 |  | -0.043 | -0.127 | 0.018 | -0.048 |  | -0.099 | -0.065 | 0.087 | -0.101 | -0.286 | 0.254 | 0.043 | -0.095 | -0.1 | -0.01 | 0.003 | 0.037 | -0.021 |
| SAP30 (UniProt O75446) |  | -0.164 | 0.04 | 0.037 | -0.039 | 0.013 | -0.292 | 0.025 |  | -0.109 | -0.051 | 0.175 | 0.064 | -0.078 | -0.157 | 0.019 |  | 0.042 | 0.115 |  |
| SDHAF4 (UniProt Q5VUM1) |  | 0.022 |  | -0.035 | -0.045 |  | -0.066 | -0.039 | 0.013 | -0.066 |  | -0.014 |  | 0.053 | -0.065 | 0.368 (active) | -0.018 | 0.075 | 0.162 | 0.048 |
| SEPTIN5 (UniProt G3XAH0) | -0.046 |  | 0.058 | -0.009 | 0.074 | 0.011 | -0.002 | -0.255 (active) |  | 0.049 | 0.211 | -0.079 | 0.075 | 0.04 | 0.023 | 0.014 | 0.002 | 0.097 | -0.021 | 0.056 |
